PubChem BioAssay AID686979 (National Center for Advancing Translational Sciences (NCATS), 2013)
“And” between values parts separate entries of the source, which are not always exact repeats. Equal values may be shown once. Screen size: about 420,000 compounds; about 50,000 (12%) were called active. Not shown: some 26% with an inconclusive outcome. The sample holds actives, similar compounds and a random draw of the others, so the mix is not that of the screen. Values without a mark were called inactive. Calls follow the shape of the dose curve; as a rule, active = well fitted inhibition curve with a large enough effect; inconclusive = small, poorly fitted or top-dose-only effect; inactive = flat fitted curve, though single readings scatter.

Assay: qHTS for Inhibitors of human tyrosyl-DNA phosphodiesterase 1 (TDP1): qHTS in cells in presence of CPT; also: nearly all actives have a fitted effect of over 55% in size
Conditions: chicken DT40 Tdp1-/-;hTDP1 cells + 20 nM CPT, ATP luminescence, 48 h; series mostly up to 46.2 µM; activity change, negative = growth inhibition: at the top concentration
How it was run: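 Cell growth measured by CellTiter-Glo luminescence after a minimum 48 h, 37 C compound exposure with 20 nM CPT in Tdp1-knockout DT40 cells stably expressing hTDP1, seeded 400/well; qHTS titration format.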
% is scaled to controls: 0 for no effect and ±100 for the full control effect; potency is read from the fitted curve at half-maximal effect.

Row | SMILES | activity change, negative = growth inhibition [%] | Potency
1 | COc1ccccc1C(=O)NCCC(=O)NC(C)CCc1ccccc1 (stereo not given) | -16.7 | –
2 | O=C(Nc1cc(S(=O)(=O)N2CCOCC2)ccc1Cl)c1cc(=O)c2ccccc2o1 | – | 11.6 µM (active)
3 | O=C(COc1ccc(Cl)cc1)NCCC1=CCCCC1 | -14.4 | –
4 | O=C(COC(=O)/C=C/c1cccs1)NC1CCCCC1 | -15.2 | –
5 | COc1ccc(NC(=O)c2ccccc2[N+](=O)[O-])cc1OC | 7.09 | –
6 | O=C(NCCCn1ccnc1)c1cc2c(s1)CCCC2 | -6.43 | –
7 | COc1ccc(NC(=O)N2CC3(CCN(C(C)=O)CC3)C2)cc1 | 8.16 | –
8 | Cc1ccc(NC(=O)C(C)OC(=O)C2CC3CCCC(C2)C3=O)cc1S(=O)(=O)N1CCOCC1 (stereo not given) | 5.1 | –
9 | Cc1cccc(NC(=S)N2CCCC(c3nc4ccccc4[nH]3)C2)c1 (stereo not given) | -26 | –
10 | COc1ccc(CNC(=O)c2ccc3c(c2)nc2n3CCOC2)c(OC)c1 | 1.11 | –
11 | CCOC(=O)c1c(NC(=O)C2(C)Cc3ccccc3C(=O)O2)sc2c1CCCC2 (stereo not given) | – | 18.4 µM (active)
12 | CCOc1ccc(NC(=O)CN(Cc2ccccc2)S(=O)(=O)c2ccc(Cl)cc2)cc1 | -28.2 | –
13 | Cc1ccccc1-c1nc(NC(C)C)nc2cc(-c3ccccc3)sc12 | – | 16.4 µM (active)
14 | Cc1ccc(S(=O)(=O)N2CCN(C(=O)Cc3sc(C)nc3-c3ccc(F)cc3)CC2)c(C)c1 | – | 18.4 µM (active)
15 | C[C@H](CO)N1C[C@H](C)[C@@H](CN(C)C(=O)NC2CCCCC2)Oc2ccc(NC(=O)c3ccncc3)cc2C1=O | 6.58 | –
16 | CCOC(=O)C1CCN(C(=O)C2CCCN(S(=O)(=O)c3ccc(OC)c(Cl)c3)C2)CC1 (stereo not given) | – | 16.4 µM (active)
17 | CCOC(=O)c1c(C)[nH]c(C(=O)NCCN2CCOCC2)c1C | -2.98 | –
18 | OCC1(Cc2ccccc2C(F)(F)F)CCN(Cc2cccc3cnccc23)CC1 | -4.82 | –
19 | O=C(NCc1ccccc1)C1CCN(C(=O)Cc2ccccc2)CC1 | 13 | –
20 | COc1ccc(S(=O)(=O)N2CCCC2CNC(=O)C(=O)NC2CC2)cc1 (stereo not given) | 7.32 | –
21 | COc1ccccc1N1CCN(C(CNC(=O)C(=O)NCc2ccc(C)cc2)c2cccnc2)CC1 (stereo not given) | – | 4.61 µM (active)
22 | CCOC(=O)c1c(NC(=O)CSc2nccc(=O)[nH]2)sc(C)c1C | -10.7 | –
23 | C#CCOCCOCCOCCNc1nc(N2CCN(C(=O)C([C@@H](C)O)n3cc([C@@H](N)CCCCN)nn3)CC2)nc(N2CCN(C(=O)[C@H](CCCCN)n3cc(CN)nn3)CC2)n1 (stereo not given in full) | -8.26 | –
24 | CCc1nc(SCC(=O)NNC(=O)c2ccc(C)cc2)c2ccccc2n1 | -13.1 | –
25 | CCC1(c2ccccc2)NC(=O)N(CC(=O)c2ccc3c(c2)OCO3)C1=O (stereo not given) | -5.41 | –

Row | SMILES | activity change, negative = growth inhibition [%] | Potency
26 | Cc1ccc(CN2C(=O)CCC2C(=O)NCCCN2CCCCC2C)cc1 (stereo not given) | -1.28 | –
27 | CCOC(=O)Cn1c2c(c(-c3ccccc3OC)cc1=O)CCCC2 | 5.73 | –
28 | CC(=O)Nc1ccc(NC(=O)COc2ccc(-c3ccccc3)cc2)cc1 | -14.1 | –
29 | CCC1SC(CC)C(=O)N(CC(=O)NC2CCCCC2)C1=O (stereo not given) | 8.38 | –
30 | Cc1ccc(-c2csc(N3CCN(c4cc5c(cc4Cl)nc(-c4ccncc4)n5CCOCCO)CC3)n2)cc1 | – | 16.4 µM (active)
31 | N#Cc1c(NC(=O)C2CC(Cl)=CCC2C(=O)O)sc2c1CCCCC2 (stereo not given) | 20.2 | –
32 | Cc1ccc(N2C(=O)C(CC(=O)Nc3cccc(F)c3)N(CCc3ccncc3)C2=O)cc1 (stereo not given) | -13.6 | –
33 | Cc1ccc(C(=O)OCC(=O)N2CCCCCC2)cc1S(=O)(=O)N1CCOCC1 | -5.9 | –
34 | Cc1ccc(/C=N/NC(=O)c2sccc2OCc2ccc(F)cc2)cc1 | – | 16.4 µM (active)
35 | CN1CCN(NC(=O)c2ccc(S(=O)(=O)N3CCCCCC3)cc2)CC1 | 5.37 | –
36 | CCCCCCCN=C(C)c1ccccc1O | 10.7 | –
37 | Cc1onc(-c2ccccc2)c1C(=O)N1CCN(S(=O)(=O)c2ccccc2C(F)(F)F)CC1 | -3.88 | –
38 | CC(C)(C)NC(=O)NC(=O)COC(=O)CCC1CCCCC1 | -24.2 | –
39 | N[C@@H](Cc1ccccc1)C(=O)N1CCC(C(=O)NCC(=O)Nc2ccc(F)cc2)CC1 | 0.464 | –
40 | O=C(CN1CCCCCC1)Nc1c(Cl)cc(Cl)cc1Cl | -25.1 | –
41 | CCn1c(CSc2nc(C)cc(C)n2)nnc1SCC(N)=O | 16 | –
42 | Cc1ccc(C)c(N2CCN(Cc3nnc(-c4ccccc4)o3)CC2)c1 | -20.2 | –
43 | COc1ccc(NC(=O)NCCN2CCN(c3ccc(C)cc3)CC2)c(Cl)c1 | -18.8 | –
44 | CCCNC(=O)c1cc(C2CCCCN2S(=O)(=O)c2ccc(C#N)cc2)on1 (stereo not given) | -6.93 | –
45 | Cc1cc(OCc2ccc(C(=O)Nc3ccc(C(=O)O)cc3)o2)ccc1Cl | 2.87 | –
46 | O=C(c1ccco1)N1CCN(C(=O)c2cc(-c3ccccc3F)no2)CC1 | -22.9 | –
47 | Cc1ccccc1-c1nc2cc(NC(=O)c3cccc(OCCC(C)C)c3)ccc2o1 | – | 23.1 µM (active)
48 | O=C(Nc1ccc(-c2nc3cc(NC(=O)c4ccccc4Cl)ccc3o2)cc1)c1ccccc1Cl | – | 7.31 µM (active)
49 | N#CCSc1nc(-c2ccccc2)nc2ccc(F)cc12 | -12 | –
50 | CC1CN(C(=O)COC(=O)c2cccc(NS(=O)(=O)c3ccccc3)c2)CC(C)O1 (stereo not given) | -2.2 | –

Row | SMILES | activity change, negative = growth inhibition [%] | Potency
51 | Cc1cc(=O)cc(C)n1-c1ccc(Cl)c(Cl)c1 | 0.528 | –
52 | O=C(CSc1ccc(-c2ccccc2)nn1)NCC1CCCO1 (stereo not given) | -6.35 | –
53 | c1ccc2c(c1)C(=NC1CCCCC1)NC2=NC1CCCCC1 | – | 18.4 µM (active)
54 | CCOC(=O)C1=C(C)NC(=S)NC1c1cccs1 (stereo not given) | 2.09 | –
55 | COc1ccc(NC(=O)C2=CC(c3ccc(OC)c(OC)c3)=NS(=O)(=O)N2C)cc1 | – | 23.1 µM (active)
56 | O=S(=O)(c1ccc(F)cc1)N1CC=C(c2ccccc2)CC1 | -1.63 | –
57 | N/C(=N\OC(=O)N1c2ccccc2Sc2ccccc21)c1ccc(Br)cc1 | – | 20.6 µM (active)
58 | COCCNc1ccc(-c2n[nH]c(=O)c3ccccc23)cc1[N+](=O)[O-] | – | 14.6 µM (active)
59 | Cn1c(N2CCOCC2)c(C=O)c2ccccc21 | -11.8 | –
60 | CCC(Oc1ccccc1C)C(=O)Nc1ccc(S(=O)(=O)Nc2cc(C)on2)cc1 (stereo not given) | 7.59 | –
61 | CCOC(=O)c1sc(NC(=O)CSc2n[nH]c(CC)n2)nc1C | -18 | –
62 | CC(=O)NC(Cc1c[nH]c2ccccc12)C(=O)O (stereo not given) | -3.87 | –
63 | CCN(CC(=O)NCc1cccs1)S(=O)(=O)c1ccc(NC(C)=O)cc1 | -7.88 | –
64 | Cc1cc([N+](=O)[O-])nn1Cc1ccc(F)cc1 | 0.664 | –
65 | CSc1ncnc2c1ncn2CC(=O)C1CCC2C3CCC4=CC(=O)CCC4(C)C3CCC12C (stereo not given) | – | 5.8 µM (active)
66 | O=S(=O)(c1ccc2nc(N3CCN(c4cccc(Cl)c4)CC3)ccc2c1)N1CCCCC1 | 4.01 | –
67 | c1coc(CNc2ncnc3ccccc23)c1 | – | 7.08 µM (active) and 10.3 µM (active)
68 | COc1ccc(CCNC(=O)CCCCn2c(=O)c3ccccc3n(Cc3ccccc3C)c2=O)cc1OC | – | 20.6 µM (active)
69 | CCCCC1N2CC3([N+](=O)[O-])CN1CC([N+](=O)[O-])(C2)C3(C)C (stereo not given) | -4.33 | –
70 | O=C(CNC(=O)c1cccnc1)N/N=C/c1cccnc1 | 10.3 | –
71 | Cc1ccc(-c2ccc(C3=CC(=O)CC(C)(C)C3=O)cc2)cc1 | – | 0.184 µM (active)
72 | CCCNC(=O)c1ccc(N2CCC3(CC2)CC(c2cccc(Br)c2)=NO3)c(NC(=O)c2ccco2)c1 | – | 5.17 µM (active)
73 | O=C(COC(=O)c1ncc(Cl)c(Cl)c1Cl)NC1CCS(=O)(=O)C1 (stereo not given) | -5.28 | –
74 | S=C(Nc1ccc2c(c1)OCO2)N1CCCC1 | -4.45 | –
75 | Cc1cc(Nc2ccccc2)nc(N)n1 | -5.5 | –

Row | SMILES | activity change, negative = growth inhibition [%] | Potency
76 | O=C(COC(=O)c1cccs1)NCc1cccs1 | 2.73 | –
77 | CN(C(=O)CC1C(=O)NCCN1Cc1ccc2ccccc2c1)C1CCOCC1 (stereo not given) | 5.07 | –
78 | COc1ccc(C2/C(=C(/O)c3ccc4c(c3)CC(C)O4)C(=O)C(=O)N2Cc2ccncc2)cc1 (stereo not given) | 29.7 | –
79 | CCn1c(COc2ccccc2)nnc1SCC(=O)NCc1ccco1 | -0.143 | –
80 | CCCC(C(=O)NC1CCCC1)N(C(=O)Cn1nnc(-c2ccc(C)o2)n1)c1cccc(O)c1 (stereo not given) | 7.3 | –
81 | CCOC(=O)c1c(SCC(=O)Nc2cccc(C)c2C)nc(=O)[nH]c1C | -25.5 | –
82 | CC1(C(=O)NS(=O)(=O)c2ccc3ccccc3c2)CCN1C(=O)C1(c2ccc(Cl)cc2)CCC1 (stereo not given) | -24.2 | –
83 | COCCNC(=O)c1ccccc1NS(=O)(=O)c1ccc(C)c([N+](=O)[O-])c1 | -3.71 | –
84 | CCOC(=O)c1c(C)oc(C)c(C(=O)OCC)c1=O | 7.36 | –
85 | O=C(Nc1cccc(F)c1)c1cc(-c2ccco2)nc2ccccc12 | 1.56 | –
86 | CCN1CCc2nc3sc(C(=O)Nc4ccccc4OC(F)(F)F)c(N)c3cc2C1 | – | 16.4 µM (active)
87 | O=C(NC1CCN(Cc2ccccc2)CC1)c1cc(Br)c(Br)[nH]1 | – | 18.4 µM (active)
88 | O=C(CCN1C(=O)c2ccccc2C1=O)C1=NN[C@@H]2C(=O)N(c3ccc(F)cc3)C(=O)[C@H]12 | -3.2 | –
89 | Cc1noc(C)c1CCC(=O)N1CCCC(CO)(Cc2ccccc2)C1 (stereo not given) | -17.9 | –
90 | CC(=O)OCC(=O)C1(O)CCC2C3CC(C)C4=CC(=O)CCC4(C)C3C(O)CC21C (stereo not given) | -6.1 | –
91 | CC(=O)Nc1ccc(NC(=O)CSc2nnnn2-c2ccccc2F)cc1 | -24.4 | –
92 | O=C(Nc1ccccc1Cl)N1CCC(CN2CCCC2)CC1 | -3.55 | –
93 | Cc1c(Cl)c([N+](=O)[O-])nn1CC(=O)NCCCN1CCOCC1 | 24.4 | –
94 | Cc1ccc(Cl)cc1NC(=O)c1ccccn1 | -18.9 | –
95 | FC(F)(F)C1CCCN(c2nsc3ccccc23)C1 (stereo not given) | – | 2.31 µM (active)
96 | O=C(NC(Cc1ccccc1)C(=O)N1CCCC(C(F)(F)F)C1)c1ccccc1 (stereo not given) | -9.26 | –
97 | COc1ccc(Cc2nc(-c3ccccn3)no2)cc1OC | 4.02 | –
98 | O=C(COC(=O)Cc1ccccc1F)NCCc1ccccc1 | 4.14 | –
99 | O=C(NCCCN1CCOCC1)c1ccc([N+](=O)[O-])cc1[N+](=O)[O-] | -28 | –
100 | Fc1ccc(COc2cccc(-c3n[nH]c(=S)o3)c2)cc1 | -2.08 | –
